HUVEC tox IL1B: toxic to HUVEC cells under IL-1B stimulation; cell count reduction, % at 2 µM; HUVEC cell count loss, Hoechst imaging, IL-1B stimulated; AID 845; 0.41% of 94,000 active;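 active means cell count reduction more than 3 SD above the screen-wide mean, cut at about 70% in these data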;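 further: normalized per plate to untreated control cells as the no-loss baseline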
FAK inh: FAK (human) kinase inhibition. Q05397. biochemical FAK kinase activity assay. inhibition, %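 (tested at 7 µM)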. 0.84% of 97,000 active; in the data active means inhibition above about 19%;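 further: 0% = DMSO and 100% = reference compound high control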
NFkB transloc pot: enhances IL-1B driven NFkB nuclear translocation. HUVEC IL-1B NFkB p65 nuclear translocation imaging. 0.3% of 94,000 active. AID 819. activation, % at 2 µM;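 active means activation above 40%, about the mean plus 3 SD, also judged a hit on visual image review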;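 further: percent activation is computed from the nuclear over cytoplasmic p65 intensity ratio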
JNK3 inh: blocks human JNK3 kinase activity. P53779. purified JNK3 kinase activity, HTS. inhibition, % at 8 µM. 0.61% of 60,000 active; in the data active means inhibition above about 17%;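 further: 0% = DMSO and 100% = reference inhibitor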
NFkB transloc inh: blocks IL-1B driven NFkB nuclear translocation in HUVEC cells; HUVEC IL-1B NFkB p65 nuclear translocation imaging; inhibition, % at 2 µM; 0.43% of 94,000 active; AID 796;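 active means inhibition above about 30% together with a positive call from visual inspection of the well image, limit read from the data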;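 further: nuclear over cytoplasmic p65 intensity ratio measured by imaging; 0% = IL-1B stimulated DMSO wells and 100% = unstimulated DMSO wells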
Pyk2 oligo antag: Pyk2 (human) oligomerization antagonism | Q14289 | Q293 cells, Pyk2 FERM NanoBiT luminescence; hits give low values | z-score (the deposit names both 25 µM and 10 µM) | 0.83% of 99,000 active;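 active means Z-score of -3 or lower, scaled per plate to the spread of control and sample wells; inactive means z-score above -3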;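 further: negative z-score means lost luminescence so less FERM oligomerization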
Starred values were filed as active, the others as inactive. Sampled rows, rich in hits. Any-hit rate of the full collection: about 2.4%.

For COc1ccc(N2CCN(c3ncnc4c3[nH]c3ccccc34)CC2)cc1 the results were HUVEC tox IL1B 5, FAK inh 2, NFkB transloc pot 2, NFkB transloc inh -2 and Pyk2 oligo antag -3.5*.
For CCn1c(=O)cc(OCC(=O)Nc2cccc(C)n2)c2ccccc21 the results were HUVEC tox IL1B -44, FAK inh 0, NFkB transloc pot 6, NFkB transloc inh -6 and Pyk2 oligo antag -0.05.
CSc1ccccc1NC(=O)CSCc1ccc(Br)cc1 was read as HUVEC tox IL1B 14, FAK inh -6, NFkB transloc pot -2, NFkB transloc inh 2 and Pyk2 oligo antag 1.
`O=c1[nH]c(=O)n(C2CCCO2)cc1Br` (centres undefined) gave HUVEC tox IL1B 15, FAK inh 1, NFkB transloc pot -13, JNK3 inh -3, NFkB transloc inh 13 and Pyk2 oligo antag 0.84.
C=CCn1c(-c2cccnc2Cl)nc2cc(Cl)c(Cl)cc21 was read as HUVEC tox IL1B -31, FAK inh -3, NFkB transloc pot -2, NFkB transloc inh 2 and Pyk2 oligo antag -3.3*.
`COc1ccc(-c2cc(C(F)(F)F)c3c(=O)n(-c4ccccc4)[nH]c3n2)cc1` gave HUVEC tox IL1B -1, FAK inh 5, NFkB transloc pot 6, NFkB transloc inh -6 and Pyk2 oligo antag -4.1*.
For CN(C1CCCCC1)S(=O)(=O)c1ccc(-n2cnnn2)cc1 the results were HUVEC tox IL1B -21, FAK inh -1, NFkB transloc pot 50*, JNK3 inh -2, NFkB transloc inh -50 and Pyk2 oligo antag 2.5.
COc1ccc(C(c2nnnn2Cc2ccccc2)N2CCN(c3ccccc3)CC2)cc1 (centres undefined) was read as JNK3 inh -2 and Pyk2 oligo antag -3.8*.
COC(=O)C1=C(N)Oc2cc(C)n(Cc3ccccc3)c(=O)c2C1c1ccccc1 (centres undefined) was read as HUVEC tox IL1B -3, FAK inh 11, NFkB transloc pot 15, NFkB transloc inh -15 and Pyk2 oligo antag -3*.
Cn1nc(-c2ccc(C(=O)O)cc2)c2ccccc2c1=O was read as HUVEC tox IL1B -138, FAK inh -1, NFkB transloc pot -1, NFkB transloc inh 1 and Pyk2 oligo antag 1.5.
O=C(Nc1nc2c(Cl)ccc(Cl)c2s1)c1ccco1 was read as HUVEC tox IL1B -1, FAK inh -8, NFkB transloc pot 14, JNK3 inh 3 and NFkB transloc inh -14.
`O=c1c2ccccc2nc(SCc2cn3ccsc3n2)n1-c1ccccc1F` gave HUVEC tox IL1B -62, FAK inh 7, NFkB transloc pot 0, JNK3 inh 11, NFkB transloc inh 0 and Pyk2 oligo antag -3.5*.
For CCOC(=O)C1=C(CC)Nc2ccccc2N=C1NC(=O)Cn1cnc2ccccc2c1=O the results were HUVEC tox IL1B 4, FAK inh 2, NFkB transloc pot 3, JNK3 inh -8, NFkB transloc inh -3 and Pyk2 oligo antag -0.25.
`CCc1nnc(NC(=O)CSc2nc(C)c3c(c2C#N)CCCC3)s1` gave HUVEC tox IL1B -3, FAK inh 0, NFkB transloc pot 35, JNK3 inh -1, NFkB transloc inh -35 and Pyk2 oligo antag -3.4*.
O=C(Nc1cccc(S(=O)(=O)C(F)F)c1)c1ccc(Cl)c(S(=O)(=O)N2CCOCC2)c1 was read as JNK3 inh 0 and Pyk2 oligo antag -3*.
CCNc1nc2c(c(=O)n(Cc3ccccc3)c(=O)n2C)n1Cc1ccccc1 was read as HUVEC tox IL1B -33, FAK inh 1, NFkB transloc pot -12, JNK3 inh 5, NFkB transloc inh 12 and Pyk2 oligo antag -3.5*.
Screening Cn1nc(-c2ccc(C(=O)N3CCN(c4ccccc4)CC3)cc2)c2ccccc2c1=O returned HUVEC tox IL1B 90*, FAK inh -6, NFkB transloc pot -99, JNK3 inh 0 and NFkB transloc inh 99*.
Screening COc1ccc(N2CCN(c3nc(NCCc4ccc(OC)c(OC)c4)nc(OC)n3)CC2)cc1 returned HUVEC tox IL1B -8, FAK inh -1, NFkB transloc pot 4, JNK3 inh -9, NFkB transloc inh -4 and Pyk2 oligo antag -3.1*.
For CCCN1Cc2cccc(C(=O)N3CCN(c4ccccc4)CC3)c2C1=O the results were HUVEC tox IL1B 94*, FAK inh 0, NFkB transloc pot 32, NFkB transloc inh -32 and Pyk2 oligo antag 0.84.
Screening CN1CCN(C(=O)c2c(NC(=O)c3ccco3)sc3c2CCC(C(C)(C)C)C3)CC1 (centres undefined) returned HUVEC tox IL1B -10, FAK inh 1, NFkB transloc pot 18, NFkB transloc inh -18 and Pyk2 oligo antag -4.6*.
CCOC(=O)c1ccc(-c2c(C(=O)OCC)oc3cc(O)c(CC)cc3c2=O)o1 was read as HUVEC tox IL1B 2, FAK inh 4, NFkB transloc pot 9, JNK3 inh 3, NFkB transloc inh -9 and Pyk2 oligo antag -3.7*.
For O=C(c1ccc(N2CCCC2=O)cc1)N1CCCCCC1 the results were HUVEC tox IL1B -7, FAK inh 4, NFkB transloc pot -12, JNK3 inh 9, NFkB transloc inh 12 and Pyk2 oligo antag 0.54.
CCOC(=O)Nc1sc(C)nc1-c1ccccc1 was read as HUVEC tox IL1B 4, FAK inh -7, NFkB transloc pot -1, JNK3 inh -2, NFkB transloc inh 1 and Pyk2 oligo antag 0.91.
`O=C(O)CCC(=O)Nc1ccc(C(=O)N2CCCCC2)cc1` gave HUVEC tox IL1B 88*, FAK inh -5, NFkB transloc pot 1, NFkB transloc inh -1 and Pyk2 oligo antag 0.82.
Screening Cc1ccc(CSc2nc3ccccc3cc2C=O)cc1 returned HUVEC tox IL1B 73*, FAK inh 2, NFkB transloc pot -36, NFkB transloc inh 36* and Pyk2 oligo antag -0.18.
For CCOC(=O)c1c(NC(=O)CN2CCN(c3ccc(Cl)cc3)CC2)sc(C)c1C the results were HUVEC tox IL1B 30, FAK inh -1, NFkB transloc pot 1, NFkB transloc inh -2 and Pyk2 oligo antag 1.1.
For CC1=C(CC(=O)c2ccccc2)C(=O)c2ccccc2C1=O the results were HUVEC tox IL1B -3, FAK inh 10, NFkB transloc pot 20, NFkB transloc inh -20 and Pyk2 oligo antag -1.1.
`COc1ccc(C(=O)N[C@H](C(=O)NCC2CCCCC2)C(C)C)cc1` gave HUVEC tox IL1B -16, FAK inh -2, NFkB transloc pot -25, NFkB transloc inh 25 and Pyk2 oligo antag 0.55.
COc1ccc(C(c2nnnn2Cc2cccs2)N2CCN(c3ccccc3F)CC2)cc1 (centres undefined) was read as HUVEC tox IL1B -13, FAK inh 8, NFkB transloc pot 4, JNK3 inh 2, NFkB transloc inh -4 and Pyk2 oligo antag -3.9*.
Screening COc1ccc(NC(=O)c2oc3ccccc3c2NC(=O)c2ccco2)cc1 returned HUVEC tox IL1B -36, FAK inh -2, NFkB transloc pot 7, JNK3 inh 0, NFkB transloc inh -8 and Pyk2 oligo antag -3*.
Screening CN(c1cccc(NC(=O)Cc2ccccc2)c1)S(C)(=O)=O returned HUVEC tox IL1B -1, FAK inh -1, NFkB transloc pot -6, JNK3 inh 4, NFkB transloc inh 6 and Pyk2 oligo antag -0.35.
